miR122 inh = blocks miR-122 activity in Huh7 sensor cells; Huh7 miR-122 Renilla luciferase sensor, 48 h; neutral wells = 0, positive control = 100; activation (reporter increase), % at 12.5 µM; 340,000 compounds, 0.3% hits;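 active = mean replicate activation score at least 90 and every replicate individually at or above 90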;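 also: higher luciferase means less miR-122 activity so hits act as miR-122 inhibitors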
PglD DTNB = blocks C. jejuni PglD acetyltransferase activity; purified PglD enzyme, DTNB colorimetric CoA detection; inhibition, % at 12.5 µM; 360,000 compounds, 0.098% hits; AID 602405; in the data active = inhibition above about 16%, passing the limit was not always enough
NSD2 HMT inh = blocks human histone methyltransferase NSD2; inhibition, % at 12.5 µM; 310,000 compounds, 0.54% hits; AID 743445; O96028; NSD2 peptide methylation, AlphaScreen, 120 min; in the data active = inhibition above about 50%
C2C12 statin = protects C2C12 myotubes from simvastatin toxicity. ATP luminescence, 48 h; scaled: DMSO 0, geranylgeraniol control 100. rescue of ATP level, % at 7.49 µM. 330,000 compounds, 0.78% hits. AID 602340;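 active = mean ATP rescue above about 67%, or every replicate alone reaching that limit, limit read from the data, passing the limit was not always enough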;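 also: myotubes were challenged with 10 µM simvastatin during compound exposure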
Starred values were filed as active, the others as inactive; . = no result given; [ ] = remark or other dose. An excerpt weighted towards active compounds, which were near 1.2% of everything screened.

SMILES	miR122 inh	PglD DTNB	NSD2 HMT inh	C2C12 statin
C[C@@H]1CCCCO[C@@H](CN(C)CC2CCCCC2)[C@H](C)CN([C@H](C)CO)C(=O)c2cc(NC(=O)NC3CCCCC3)ccc2O1	-11[16.7 µM]	-2	.	-162
C[C@@H]1CN([C@@H](C)CO)C(=O)c2cc(C#CC3(O)CCCC3)cnc2O[C@H]1CN(C)Cc1ccccc1	0[16.7 µM]	-14	.	2
CCC(=O)N(C)C[C@@H]1Oc2cc(C3=CCCCC3)ccc2S(=O)(=O)N([C@H](C)CO)C[C@@H]1C	3[16.7 µM]	.	.	8
COc1ccc(NC(=O)Cn2ccc(C(F)(F)F)n2)cc1S(=O)(=O)N1CCOCC1	-2	0	-3	101*
CO[C@@H]1CN(C)C(=O)c2cc(NC(=O)C3CCCC3)ccc2OC[C@@H](C)N(C(=O)c2ccccc2)C[C@H]1C	2[16.7 µM]	3	.	-2
COc1ccc(S(=O)(=O)N(C)C[C@H]2Oc3c(NC(=O)Nc4ccccc4)cccc3C(=O)N([C@@H](C)CO)C[C@@H]2C)cc1	1[16.7 µM]	.	.	-45
CCOCC(=O)NCc1ccc2c(c1)OCO2	-9	4	0	76*
Cc1cccc(N2CCN(C(=O)C3CCN(S(=O)(=O)c4c(C)noc4C)CC3)CC2)c1C	-9	-3	0	9
CNC[C@H]1OCCCC[C@H](C)Oc2ccc(NS(=O)(=O)c3cn(C)cn3)cc2C(=O)N([C@@H](C)CO)C[C@H]1C	10[16.7 µM]	2	.	.
CSc1nc(SCC(=O)NCc2ccco2)c2sc3nc(C(C)C)c4c(c3c2n1)CCC4	.	.	2	.
O=C(O)COc1ccc2c3c(c(=O)oc2c1)CCC3	-5	-6	-1	117*
C[C@H](O)C#Cc1cnc2c(c1)C(=O)N([C@H](C)CO)C[C@H](C)[C@H](CN(C)C(=O)Nc1ccc(F)cc1)O2	-2[16.7 µM]	-2	.	-15
C/C(=N\Nc1cc(C)nc(-c2ccccc2O)n1)c1ccccc1	5	.	-2	-49
CCCc1nnc(NC(=O)Cn2c(=O)oc3ccccc32)s1	8	-4	2	.
COc1cc(S(=O)(=O)Nc2ccccc2N2CCCCC2)ccc1NC(C)=O	111*	2	-1	-40
O=P(OC1CCCCC1)(OC1CCCCC1)C(O)c1ccccc1 (configuration not stated)	147*	-3	0	4
Cc1ccc(S(=O)(=O)NCCN=C(CN2CCCC2)NS(=O)(=O)c2ccc(C)cc2)cc1	62	-6	.	112*
C[C@H](CO)N1C[C@H](C)[C@@H](CN(C)CC2CCCCC2)Oc2c(NC(=O)c3ccncc3)cccc2C1=O	127*[16.7 µM]	-1	.	-19
CCNC(=S)N1CCC(NC(=O)C2CCCCC2)CC1	-1	-1	-6	.
CC(C(=O)NC(=O)NCc1ccccc1)N1C(=O)c2ccccc2C1=O (configuration not stated)	-5	-5	1	96*
COc1ccc(S(=O)(=O)N(C)C[C@H]2Oc3c(NC(=O)Nc4ccccc4)cccc3C(=O)N([C@H](C)CO)C[C@H]2C)cc1	-5[16.7 µM]	.	.	78*
CCCc1nc2sc3c(=O)[nH]cnc3c2c2c1CCCC2	.	.	1	.
COc1ccc(-c2c(C#N)c(N)nc3c2c(=O)n(C)c(=O)n3C)cc1	-2	0	-1	2
O=S(=O)(Nc1ccc2ccccc2c1)c1ccccc1	170*	.	0	13
COc1ccc(S(=O)(=O)Nc2cccc3c2O[C@@H](CN(C)S(=O)(=O)c2cccs2)[C@@H](C)CN([C@@H](C)CO)C3=O)cc1	-1[16.7 µM]	2	.	.
SMILES	miR122 inh	PglD DTNB	NSD2 HMT inh	C2C12 statin
Cc1ccc(N(CN2CCCC2=O)C(=O)c2ccc(C)c(C)c2)cc1	-2	-2	-2	113*
CC(=O)N[C@H]1CC[C@@H](CC(=O)NCC2CCCCC2)O[C@H]1CO	.	2	.	-6
O=C1c2cccc3c([N+](=O)[O-])ccc(c23)C(=O)N1c1ccc(Cl)cn1	8	-1	3	129*
CCS(=O)(=O)NCC[C@@H]1CC[C@@H](NC(=O)C2CCC2)[C@H](CO)O1	.	-2	.	0
Cc1ccc(S(=O)(=O)/N=C2\C=C(Nc3cccc(C(=O)O)c3)C(=O)c3ccccc32)c(C)c1	10	1	117*	-644
COc1ccc(S(=O)(=O)Nc2cc(C)c(O)c(S(=O)(=O)c3ccccc3)c2)cc1	129*	2	1	9
Cc1ccc(-c2nnc(-c3cccc4ccccc34)o2)cc1	3	0	-1	1
COc1ccccc1NC(=O)N(C)C[C@H]1Oc2ncc(C#CC(C)C)cc2C(=O)N([C@@H](C)CO)C[C@@H]1C	22[16.7 µM]	6	.	22
